High-throughput results from PubChem.
HSP90 inh: HSP90 inhibitors, primary screen, cell lysate, luminescence; Heat shock protein HSP 90 (rabbit reticulocyte lysate; luciferase refolding); Rabbit reticulocyte lysate, luciferase refolding luminescence, 3 h; inhibition, % at 5.6 µM; hit rate 0.91% among 290,000; AID 1789, 2009;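 active means inhibition above the screen-wide mean plus 3 SD, computed separately per campaign, cut at about 16% in these data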;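 further: 0% = DMSO wells and 100% = 60 µM geldanamycin wells; inhibitors lower the luminescence because luciferase stays unfolded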
HSF-1 act: HSF-1 activators, primary screen, NIH3T3-HGL cells, MG132 stress, luminescence, single point; NIH3T3-HGL HSF-1 luciferase reporter, 8 h; 100% = twice DMSO control signal; activation, % at 9 µM; hit rate 1.7% among 300,000; AID 504408, 2011;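 active means mean replicate activation of at least 50% with a set share of replicates each reaching 50%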;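 further: 0% = median of the neutral control wells and 100% = twice that signal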
HSF1 inhib: HSF1 inhibitors in luciferase reporter cells, primary screen, cell-based, NIH3T3, luminescence | NIH3T3-HGL HSE-luciferase, MG132-induced, luminescence 8 h; stronger effect = lower value | activity change, negative = inhibition, % at 7.5 µM (by protocol) | hit rate 0.77% among 300,000 | AID 2098, 2009;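 active means more than half of replicate wells show activity change below -50%, luminescence cut by over half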;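 further: luciferase reports HSF-1 transcriptional activity via heat shock element; 0% = median of DMSO wells and -100% = zero luminescence signal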
HIF act: HIF pathway transcriptional activators, primary screen, cell-based, U2OS HRE-luciferase, luminescence; U2OS HRE-luciferase reporter; normalized: DMSO 0%, desferrioxamine 100%; activation, % at 7.5 µM (by protocol); hit rate 0.32% among 300,000;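 active means mean activation of at least 10% of the iron chelator positive control signal, with at least half of replicates also reaching 10%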
ARNT-TACC3 inh: disruptors of ARNT/TACC3 protein interaction, primary screen, biochemical, AlphaScreen, single concentration. Transforming acidic coiled-coil-containing protein 3 (Homo sapiens), Q9Y6A5. AlphaScreen His-ARNT PAS-B/GST-TACC3 binding, luminescence; TACC3 fragment carries E629A point mutation. inhibition, % at 9.99 µM. hit rate 0.66% among 390,000. AID 623870, 2012;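 active means mean inhibition of replicates at least 50% and at least half of replicates each reaching 50%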;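 further: 0% = complete ARNT plus TACC3 wells and 100% = ARNT alone without TACC3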
An asterisk follows results filed as active; x = no result shown. Rows were chosen to be rich in hits. Some 3.1% of all compounds tested hit in one or more screens of this group.

SMILES | HSP90 inh | HSF-1 act | HSF1 inhib | HIF act | ARNT-TACC3 inh
O=C(C[C@H]1CC[C@@H](NC(=O)c2ccccc2)[C@@H](CO)O1)NCCc1ccncc1 | x | x | x | x | 1
CCN(CC)c1nc(-c2ccccn2)nc(-c2ccccc2)c1C#N | -2 | -11 | -8 | 0 | 0
Cc1ccc2nc3sc(C(=O)NCc4ccco4)c(N)c3cc2c1 | 2 | 85* | 52 | 1 | 0
Cc1ccc(S(=O)(=O)N[C@H]2CC[C@@H](CCNC(=O)C3CC3)O[C@H]2CO)cc1 | x | x | x | x | 5
COc1ccc(NC(=O)N(C)C[C@@H]2Oc3ccc(NC(=O)Nc4ccccc4)cc3C(=O)N([C@@H](C)CO)C[C@H]2C)cc1 | x | x | x | x | -12
C#CC(=O)N(c1ccc(OC)cc1OC)C(C(=O)NC1CCCC1)c1cccs1 (stereo not given) | 6 | -29 | -26 | -3 | -7
Cc1noc(C)c1NC(=O)N(C)C[C@H]1Oc2ccc(NC(=O)Cc3cn(C)c4ccccc34)cc2C(=O)N([C@@H](C)CO)C[C@@H]1C | x | x | x | x | -14
CN(C)CC(=O)N[C@@H]1CC[C@H](CC(=O)NCc2ccccc2F)O[C@H]1CO | x | x | x | x | -16
c1ccc(-c2nc(N3CCCCCC3)c3ccccc3n2)nc1 | 5 | -11 | -6 | 3 | 76*
COc1ccc(N2CCN(C(=O)COc3ccc4c(C)c(C)c(=O)oc4c3C)CC2)cc1 | 0 | 6 | -3 | 51* | 2
O=C(C[C@@H]1CC[C@@H]2[C@H](COC[C@H](O)CN2C(=O)Nc2cccc(F)c2)O1)NCc1ccccc1Cl | x | x | x | x | -10
O=C(NC(=S)N1CCN(C/C=C/c2ccccc2)CC1)c1ccc(Cl)nc1 | -1 | 69* | 38 | 0 | 20
COc1ccc(Cl)c2c1[nH]c1nc(SCc3cccnc3)nnc12 | -6 | 9 | 0 | 0 | 4
Cc1cc(C)cc(OCC(=O)NNC(=O)c2ccccn2)c1 | x | x | x | x | 68*
CCC(=O)Nc1ccc2c(c1)C(=O)N(C)[C@H]1CC[C@H](CC(=O)NCCN3CCCCC3)O[C@@H]1CO2 | x | x | x | x | -9
O=C(N/N=C/c1ccc([N+](=O)[O-])s1)c1ccccc1 | 3 | 13 | 2 | -4 | -3
O=C(NC1CCSc2ccccc21)c1ccccc1Cl (stereo not given) | 1 | 68* | 40 | 2 | -1
O=S(=O)(Nc1ccc(Cl)cc1)c1cccc2cccnc12 | 0 | -1 | -4 | -1 | 38*
COc1ccc(NC(=S)Nc2ccc(F)cc2)c(OC)c1 | 1 | -61 | -52* | 0 | 8
Nc1ccc(S(=O)(=O)N2CCC(Cc3ccccc3)CC2)cc1 | 8 | -64 | -55* | 2 | -4
CCOC(=O)Cc1csc(NC(=O)Cc2cccs2)n1 | -2 | 6 | 8 | 2 | 1
O=[N+]([O-])c1ccccc1/C=C/c1ccncc1 | x | x | x | x | 10
O=C(N/N=C/c1cccnc1)c1ccc2c(c1)OCCO2 | 2 | -73 | -63* | 0 | -1
CO[C@@H]1CN(C)C(=O)c2ccc(NC(=O)c3nc4ccccc4s3)cc2OC[C@H](C)NC[C@H]1C | x | x | x | x | -5
Cc1ccc(-c2cc(C(F)F)nc(S(C)(=O)=O)n2)cc1 | 3 | 305* | 250 | 0 | -6
SMILES | HSP90 inh | HSF-1 act | HSF1 inhib | HIF act | ARNT-TACC3 inh
Fc1ccc(CNCc2ccccc2Cl)cc1 | 4 | -61 | -53* | 1 | x
O=C(Nc1ccc2oc(-c3ccccc3)nc2c1)C1CCCO1 (stereo not given) | -2 | 73* | 24 | 2 | 27
O=C1C=CC(=O)c2c(O)c(N3CCN(CCO)CC3)c(Cl)c(O)c21 | x | x | x | x | 31*
O=C(C[C@H]1CC[C@@H]2[C@H](COC[C@@H](O)CN2C(=O)c2ccncc2)O1)NC1CCC1 | x | x | x | x | -3
CC(C)N(Cc1nc(COc2ccccc2)no1)Cc1nccn1C | -2 | 0 | -2 | 0 | 14
Cc1noc(C)c1NC(=O)Nc1ccc2c(c1)CC(=O)N([C@@H](C)CO)C[C@@H](C)[C@H](CN(C)Cc1ccc3c(c1)OCO3)O2 | x | x | x | x | -3
S=C(Nc1ccc2nsnc2c1)N1CCCCC1 | 8 | x | x | x | 29*
O=C(O)COc1ccccc1C(Nc1ccccn1)c1cc(Cl)c2cccnc2c1O (stereo not given) | -3 | 12 | 9 | 0 | 0
Cc1ccc(S(=O)(=O)N(C)C[C@H]2Oc3cc(C#Cc4ccccc4)ccc3S(=O)(=O)N([C@@H](C)CO)C[C@H]2C)cc1 | x | x | x | x | 8
COc1cccc(C(=O)Nc2ccc3c(c2)C(=O)N(C)C[C@H](OC)[C@@H](C)CN(C)[C@H](C)CO3)c1 | x | x | x | x | -8
COc1cccc(-c2cnc3c(c2)C(=O)N([C@@H](C)CO)C[C@H](C)[C@H](CN(C)Cc2ccc(F)cc2)O3)c1 | x | x | x | x | 1
COc1ccc(/C=C/C(=O)NC(=S)NCCc2ccc(OC)c(OC)c2)cc1 | -1 | -67 | -61* | 0 | -9
CCOc1ccccc1Nc1ccc(C(=O)O)cc1N | -6 | -7 | 0 | -1 | 0
COc1cccc(C(=O)Nc2nnc(-c3ccc(Cl)cc3)o2)c1 | x | -4 | -5 | 1 | 18
Fc1ccc(NC(=S)Nc2cc(Cl)ccc2Cl)cc1 | 1 | 77* | 43 | 0 | 0
Cc1ccc(S(=O)(=O)Nc2ccc3c(c2)C(=O)N([C@@H](C)CO)C[C@@H](C)[C@H](CN(C)C(=O)Nc2ccc(F)cc2)OCCCC[C@@H](C)O3)cc1 | x | x | x | x | -9
CCOc1cc(Cl)c(S(=O)(=O)NCc2cccnc2)cc1Cl | 1 | 0 | 0 | -4 | 6
Cc1sc(/C=C2\C(=O)ON=C2c2ccccc2)cc1Br | -1 | 23 | 5 | 0 | x
COc1cc(C(=O)Nc2ccc(Nc3ccccc3)cc2)cc(OC)c1OC | 0 | 58* | 25 | 1 | 9
O=C(CSc1nc2ccccc2o1)Nc1nc2ccccc2s1 | 2 | 24 | 3 | 0 | 0
CCCCN(C)C(=O)CCC(=O)Nc1ccc2nc(N3CCN(C)CC3)cc(C)c2c1 | 1 | -76 | -70* | 0 | -2
CCNc1nc(NCC)nc(C(=O)NN)n1 | 0 | -5 | -7 | 0 | 75*
O=C(Nc1ccc2ccccc2n1)c1ccccc1Br | 1 | 71* | 34 | 4 | -6
COc1ccc(-n2c(-c3cnccn3)n[nH]c2=S)cc1 | -1 | -3 | -1 | 0 | 4
Cc1csc2nc(CSc3nc4ccccc4o3)c(Br)n12 | 0 | 110* | 93 | 2 | -5
